# According to the supplement of paper PMC10981050:
# “And” between values parts separate entries of the source, which are not always exact repeats. Equal values may be shown once. Where a name gives a salt, the structure may show the parent alone.
# What was measured:
# Assay in all cases: cell viability relative to vehicle control; higher = less cytotoxic
# Settings in all cases: 10 µM
# [1] = system: K562
# Procedure, shortened: (§1)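 Screening covered the Selleck bioactive, kinase and epigenetic probe libraries, less identity-inconsistent compounds, on CRISPR-edited mutant clones and isogenic wild-type clones of four leukaemia lines. Cells, at 2000 per well in 50 µL medium, received a single 10 µM acoustically dispensed dose. After 48 h the supernatant was removed and CellTiter-Glo luminescence was read. Viability was analysed in Genedata Screener as percent of the on-plate vehicle control.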
# [2] = system: MARIMO
# Procedure, shortened: as §1
# [3] = system: MOLM14
# Procedure, shortened: as §1
# [4] = system: OCI-AML2
# Procedure, shortened: as §1
SMILES,cell viability ([1]; SRSF2 genotype: SRSF2 P95H/wt),cell viability ([1]; SRSF2 genotype: SRSF2 wt/wt) [%],cell viability ([2]; SRSF2 genotype: SRSF2 P95H/wt) [%],cell viability ([2]; SRSF2 genotype: SRSF2 wt/wt) [%],cell viability ([3]; SRSF2 genotype: SRSF2 P95H/wt) [%],cell viability ([3]; SRSF2 genotype: SRSF2 wt/wt) [%],cell viability ([4]; SRSF2 genotype: P95H/wt) [%],cell viability ([4]; SRSF2 genotype: wt/wt) [%]
COc1ccc([C@@H]2CC(=O)c3c(O)cc(O[C@@H]4O[C@H](CO)[C@@H](O)[C@H](O)[C@H]4O[C@@H]4O[C@@H](C)[C@H](O)[C@@H](O)[C@H]4O)cc3O2)cc1 [Poncirin],99.7% and 97.1%,99.2,97.8,104,102,94.7,95.1,96
CCCCCCCCCCCCCc1cccc(O)c1C(=O)O [Ginkgolic Acid (C130)],108% and 100%,108,103,107,104,110,102,103
C=CC(=O)Nc1cccc(Sc2nc(Nc3ccc(N4CCN(C)CC4)cc3)ncc2Cl)c1,12.7% and 13.8%,13.8,0.51,9.17,0.08,0.12,0.11,0.45
CNC(=C[N+](=O)[O-])NCCSCc1ccc(CN(C)C)o1 [Ranitidine Hydrochloride],108% and 98.4%,102,99.9,106,103,103,91,105
CCOC(=O)N1CCN(c2ccc(OC[C@H]3CO[C@](Cn4ccnc4)(c4ccc(Cl)cc4Cl)O3)cc2)CC1 [Elubiol],43.3% and 36.5%,41.8,29.3,28.8,39,21.1,10.3,15.9
COc1cc(O)c2c(=O)cc(-c3ccc(O)c(O)c3)oc2c1 [Hydroxygenkwanin],85.2% and 89.8%,88.9,45.7,69.4,57.5,58.8,58.3,56.4
CC(=O)OC/C=C(\C)CCC=C(C)C [Geranyl acetate],102% and 95.2%,107,104,112,99.2,111,97.2,103
C/C=C(/C)C(=O)O[C@H]1[C@@H](OC(C)=O)c2c(ccc3ccc(=O)oc23)OC1(C)C [(+)-Praeruptorin A],92.3% and 98.4%,90.2,84.5,93.9,82.8,93.3,90.3,104
COC(=O)Nc1nc2cc(Sc3ccccc3)ccc2[nH]1 [Fenbendazole (Panacur)],17.8% and 31.8%,32.8,27.3,10.4,9.32,4.51,9.8,12.7
CC(C)NC[C@@H](C(=O)N1CCN(c2ncnc3c2[C@H](C)C[C@H]3O)CC1)c1ccc(Cl)cc1 [Ipatasertib (GDC-0068)],90.8% and 87.6%,86.3,80.8,80,51.1,56.6,72.1,81.2
CCCCCCCCCCCCCCCC(=O)OCC [Ethyl palmitate],101%,97.9,103,106,106,101,98,107
OC[C@H]1O[C@@H](Oc2c(O)cc(O)cc2/C=C/c2ccc(O)cc2)[C@H](O)[C@@H](O)[C@@H]1O [Astragalus polyphenols],91% and 89.8%,88.5,82.9,96.1,67.9,80.4,76.8,84.5
Nc1ccccc1NC(=O)c1cnccn1,91.8% and 96%,82.8,76.7,90.7,75.5,73.9,81.3,88.3
Nc1nc(-c2ccco2)c2cnn(Cc3ccccc3F)c2n1 [A2AR antagonist 1],76% and 77.7%,72.9,73.4,70.2,88.9,98.6,91.6,88.5
Cn1cc(CNCC2CCN(c3ncc(C(=O)NO)cn3)CC2)c2ccccc21,1.34% and 13.5%,3,7.96,11.5,0.72,0.54,1.8,2.84
O=C(Oc1cc(S(=O)(=O)c2ccccc2)ccc1[N+](=O)[O-])c1ccc(Cl)cc1,104% and 109%,106,106,103,104,107,114,115
COc1cc(N2CCC(N)CC2)ccc1Nc1ncc(Cl)c(-c2c[nH]c3ccccc23)n1,14.5% and 15.7%,7.15,37.8,33.6,1.81,5.73,6,16.7
COc1cc(-c2oc3cc(O)cc(O)c3c(=O)c2OC2OC(COC3OC(C)C(O)C(O)C3O)C(O)C(O)C2OC2OC(C)C(O)C(O)C2O)ccc1O (stereo unspecified) [Typhaneoside],103%,98.7,93.9,106,98.5,106,110,105
N[C@@H]1CCCN(c2c(/C=C3\SC(=O)NC3=O)cccc2-c2ccccc2)C1,82.5% and 88.2%,81.1,83.9,93,90.8,105,78.6,75.1
C[C@H](CCC(=O)NCCS(=O)(=O)O)[C@H]1CC[C@H]2[C@@H]3[C@H](O)C[C@@H]4C[C@H](O)CC[C@]4(C)[C@H]3C[C@H](O)[C@]12C [Taurocholic acid sodium salt hydrate],110% and 102%,107,107,108,103,111,106,107
C#Cc1cccc(Nc2ncnc3cc(OCCOC)c(OCCOC)cc23)c1 [Erlotinib(OSI-744)],83.5% and 94.5%,84.8,75.9,84.8,79,84.6,77.9,84.4

SMILES,cell viability ([1]; SRSF2 genotype: SRSF2 P95H/wt),cell viability ([1]; SRSF2 genotype: SRSF2 wt/wt) [%],cell viability ([2]; SRSF2 genotype: SRSF2 P95H/wt) [%],cell viability ([2]; SRSF2 genotype: SRSF2 wt/wt) [%],cell viability ([3]; SRSF2 genotype: SRSF2 P95H/wt) [%],cell viability ([3]; SRSF2 genotype: SRSF2 wt/wt) [%],cell viability ([4]; SRSF2 genotype: P95H/wt) [%],cell viability ([4]; SRSF2 genotype: wt/wt) [%]
CC(C)NCC(O)c1ccc(O)c(O)c1 (stereo unspecified) [Isoprenaline hydrochloride],92.4% and 104%,96.9,98.4,100,89.7,96.5,104,101
NCCCC[C@@H]1NC(=O)[C@@H](Cc2ccc(O)cc2)NC(=O)[C@H](CC(=O)O)NC(=O)CNC(=O)[C@H](CCCN=C(N)N)NC1=O [Cyclo(RGDyK)],93.8% and 88.5%,89.8,92.8,96.9,91.3,90.9,94.8,93.9
Nc1ncnc2c1ncn2[C@@H]1O[C@H](COP(=O)(O)O)[C@@H](O)[C@H]1O [5'-Adenylic acid],99.5% and 92.5%,90.4,84,87.2,87.1,89.3,99.6,93.9
N#CC[C@H](C1CCCC1)n1cc(-c2ncnc3[nH]ccc23)cn1,87.3% and 90%,97.7,78,91,68.8,82.6,60.7,57.9
O=C(O)CSc1nnc(Br)n1-c1ccc(C2CC2)c2ccccc12 [Lesinurad],98.3% and 93.5%,97.5,95.1,108,98.7,101,96.9,100
O=C(O)C[C@H](O)C[C@H](O)/C=C/c1c(C2CC2)nc2ccccc2c1-c1ccc(F)cc1 [Pitavastatin calcium (Livalo)],37.4% and 50.7%,34.6,25.3,34.4,32.9,48.4,1.41,4.89
CS(=O)(=O)Nc1ccc([N+](=O)[O-])cc1Oc1ccccc1 [Nimesulide],105% and 109%,99.8,102,108,109,103,101,110
CS(=O)(=O)CCNCc1ccc(-c2ccc3ncnc(Nc4ccc(OCc5cccc(F)c5)c(Cl)c4)c3c2)o1 [Lapatinib],40.9% and 35.3%,35.8,83.2,77.6,75.4,75.6,22.2,45.5
Nc1c(CC(=O)O)cccc1C(=O)c1ccccc1 [Amfenac Sodium (monohydrate)],103% and 98.3%,93.7,94.7,101,91.5,95.9,88.5,99.8
CN(C(Cc1ccc(OS(=O)(=O)c2cccc3cnccc23)cc1)C(=O)N1CCN(c2ccccc2)CC1)S(=O)(=O)c1cccc2cnccc12 (stereo unspecified),80.8% and 87.8%,83.5,74.4,72.7,79.8,74.6,75.7,76.4
O=C1c2c(O)ccc(O)c2C(=O)c2c(NCCNCCO)ccc(NCCNCCO)c21 [Mitoxantrone 2HCl],3.59% and 6.17%,3.76,4.5,1.79,0.19,0.15,0.48,7.36
"CC1(C)C2CCC1(C)C(O)C2 (single isomer, unassigned; (-)) [(-)-Borneol]",103%,106,100,109,101,104,109,106
O=c1[nH]cnc2ccccc12 [4-Hydroxyquinazoline],99.8% and 93.6%,96.8,93.8,92.2,106,95.5,99.6,92.6
C[C@]12CCC(=O)C=C1[C@@H]1C[C@@H]1[C@H]1[C@@H]3[C@@H]4C[C@@H]4[C@@]4(CCC(=O)O4)[C@@]3(C)CC[C@@H]12 [Drospirenone],83.3% and 90.5%,83.3,82,91.8,83.8,89.2,101,92.7
CCCCCCC(O)C(=O)O (stereo unspecified) [2-Hydroxycaprylic acid],103% and 102%,107,101,105,101,109,105,111
CC1(C)CCCC2(C)C1CCC1(C)OC(=O)CC12 (stereo unspecified) [Sclareolide (Norambreinolide)],109% and 97.8%,99.8,95.2,98.7,101,106,102,89.7
CC(C)(C)NC[C@H](O)COc1nsnc1N1CCOCC1 [Timolol Maleate],98.8% and 98.3%,97.4,101,106,99.3,103,103,109
CC=C(C)C(=O)O [Tiglic acid],102% and 106%,109,101,103,102,109,110,98
CN(NC(=O)CC(=O)NN(C)C(=S)c1ccccc1)C(=S)c1ccccc1 [Elesclomol (STA-4783)],28.9% and 15.4%,51.2,11.8,21.5,0.35,0.25,2.86,12.4
C[C@@]1(CO)C[C@@H](O)C[C@@]2(C)[C@@H]3CC[C@](C)([C@@H](O)CO)C=C3CC[C@H]12 [Kirenol],98.1% and 101%,97.7,89.3,96.2,107,104,94.6,101
CN(C)CC[C@H](CSc1ccccc1)Nc1ccc(S(=O)(=O)NC(=O)c2ccc(N3CCN(Cc4ccccc4-c4ccc(Cl)cc4)CC3)cc2)cc1[N+](=O)[O-],49.5% and 28.1%,72.7,0.46,1.66,0.15,2,0.19,3.31
